L3MBTL1 block – L3MBTL1 (human) inhibition | Q9Y468 | AlphaScreen L3MBTL1–H3K9me1 peptide binding | Potency, µM (top dose mostly 57.1 µM), without a hit: at the highest dose activity, negative = inhibition, most hits filed as inhibitors | hit rate 0.66% among 230,000; also: potency is read from the fitted curve at half-maximal effect; % is scaled to controls: 0 for no effect and ±100 for the full control effect; nearly all actives have a fitted effect of over 60% in size
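L3MBTL1 (50 nM) pre-complexed 30 min with biotinylated H3(1-15)K9me1 peptide (75 nM), then compounds added for 30 min at room temperature; AlphaScreen streptavidin donor/nickel chelate acceptor beads (10 ug/mL final) read after 30 min dark incubation.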
G9a inh – inhibitors of human histone lysine methyltransferase G9a. Q96KQ7. G9a H3K9 monomethylation, AlphaScreen, 2 h. Potency, µM (top dose mostly 102 µM), for inactives: top-dose activity, negative = inhibition, hits mostly inhibitors. hit rate 8.8% among 350,000. AID 504332; also: potency is read from the fitted curve at half-maximal effect; % is scaled to controls: 0 for no effect and ±100 for the full control effect; nearly all actives have a fitted effect of over 75% in size
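Step 1: enzyme (final 20 nM) with compound, 15 min RT. Step 2: substrate peptide 500 nM and SAM 20 uM, 2 h RT. Step 3: anti-H3K9me1 antibody and AlphaScreen beads, 10 min, then plate read.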
JMJD2A Tudor inh – blocks the human JMJD2A Tudor domain; O75164; AlphaScreen JMJD2A-Tudor / H3K4me3 peptide binding; Potency, µM (series often up to 114 µM), without a hit: top-dose activity change, negative = inhibition, hits mostly inhibitors; hit rate 4.4% among 390,000; AID 504339; also: potency is read from the fitted curve at half-maximal effect; % is scaled to controls: 0 for no effect and ±100 for the full control effect; nearly all actives have a fitted effect of over 50% in size
Target sequence (O75164 whole entry, looked up, the tested form may be a part): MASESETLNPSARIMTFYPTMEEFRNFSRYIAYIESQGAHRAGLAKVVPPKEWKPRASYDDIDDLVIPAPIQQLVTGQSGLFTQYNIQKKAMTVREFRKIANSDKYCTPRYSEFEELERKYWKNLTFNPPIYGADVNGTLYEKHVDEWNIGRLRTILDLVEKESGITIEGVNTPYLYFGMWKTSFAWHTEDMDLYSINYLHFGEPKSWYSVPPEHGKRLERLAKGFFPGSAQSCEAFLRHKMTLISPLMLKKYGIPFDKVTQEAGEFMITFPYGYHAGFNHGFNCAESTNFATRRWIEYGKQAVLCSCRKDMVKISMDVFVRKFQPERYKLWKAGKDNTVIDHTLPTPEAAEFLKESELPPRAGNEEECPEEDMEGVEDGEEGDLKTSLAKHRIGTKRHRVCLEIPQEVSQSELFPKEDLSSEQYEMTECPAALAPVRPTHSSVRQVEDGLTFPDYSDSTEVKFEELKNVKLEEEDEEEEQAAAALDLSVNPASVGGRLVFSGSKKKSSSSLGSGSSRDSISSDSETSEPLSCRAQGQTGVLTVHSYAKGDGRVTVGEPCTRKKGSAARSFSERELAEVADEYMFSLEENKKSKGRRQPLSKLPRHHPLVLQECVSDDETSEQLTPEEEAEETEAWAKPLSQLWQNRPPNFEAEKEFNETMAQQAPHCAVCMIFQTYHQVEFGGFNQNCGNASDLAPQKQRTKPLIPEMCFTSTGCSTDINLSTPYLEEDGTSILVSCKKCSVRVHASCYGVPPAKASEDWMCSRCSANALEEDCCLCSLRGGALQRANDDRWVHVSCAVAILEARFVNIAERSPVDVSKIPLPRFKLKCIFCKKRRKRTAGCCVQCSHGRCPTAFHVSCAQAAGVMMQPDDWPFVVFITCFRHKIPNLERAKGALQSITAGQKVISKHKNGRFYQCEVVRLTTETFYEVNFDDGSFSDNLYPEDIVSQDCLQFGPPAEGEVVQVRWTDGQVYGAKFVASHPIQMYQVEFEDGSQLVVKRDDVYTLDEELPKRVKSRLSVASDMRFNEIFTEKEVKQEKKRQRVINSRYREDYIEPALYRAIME
BAZ2B block – inhibitors of human BAZ2B bromodomain | AlphaScreen BAZ2B-H3K14Ac peptide displacement | AID 504333 | hit rate 4.4% among 360,000 | Q9UIF8 | Potency, µM (top dose mostly 114 µM), for inactives: at the top dose activity change, negative = inhibition, usual class: inhibitors; also: potency is read from the fitted curve at half-maximal effect; % is scaled to controls: 0 for no effect and ±100 for the full control effect; nearly all actives have a fitted effect of over 60% in size
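In this displacement format the biotinylated H3(5-23) peptide acetylated at Lys14 serves as ligand at 50 nM, with BAZ2B at 50 nM in PBS pH 7.4 containing 0.01% Tween-20. Donor and acceptor beads are 10 ug/mL final.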
PI5P4Ka inh – blocks human PI5P4K alpha kinase activity. P48426. PI5P4Kalpha enzyme, ADP-Glo luminescence, 60 min; hits give low values. max response, %. hit rate 1.2% among 330,000; active = max response of -50% or lower; inconclusive = between -30% and -50%; inactive = -30% or higher; also: value at the top dose of about 77 µM; % is scaled to controls: 0 for no effect and ±100 for the full control effect
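Compounds were pin-transferred onto PI5P4Kalpha and substrate in HEPES pH 7.4 buffer with EGTA, CHAPS and 5% DMSO. ATP (5 microM final) started the reaction, which ran 60 minutes at room temperature before ADP-Glo detection.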
HP1b chromo inh – blocks HP1-beta chromodomain binding to methylated histone tails. P83916. AlphaScreen HP1-beta / biotin-H3K9me3 peptide binding. Potency, µM (titrated, usually from 114 µM), for the others: at the highest dose activity change, negative = inhibition, most hits filed as inhibitors. hit rate 0.56% among 390,000. AID 540317; also: potency is read from the fitted curve at half-maximal effect; nearly all actives have a fitted effect of over 70% in size
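AlphaScreen: HP1-beta (50 nM) preformed 30 min with biotin-H3(1-18)K9me3 peptide (50 nM) in PBS pH 7.4, 0.01% Tween-20. Compound added for 30 min at RT, then streptavidin donor/nickel chelate acceptor beads (10 ug/mL) for 30 min.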
An asterisk follows results filed as active; ? = inconclusive; . = not tested or not shown; [ ] = dose if it differs, or a comment. A selection: hits, their analogues and other compounds. The true share with any hit is near 11%. Unless noted, calls follow the shape of the dose curve; as a rule, active = well fitted inhibition curve with a large enough effect; inconclusive = small, poorly fitted or top-dose-only effect; inactive = no such curve, though single readings can be large or run the other way.

SMILES	L3MBTL1 block	G9a inh	JMJD2A Tudor inh	BAZ2B block	PI5P4Ka inh	HP1b chromo inh
Cc1ccc(C2(C)NC(=O)N(CC(=O)Nc3ccccc3N3CCCCC3)C2=O)cc1 (stereo not given)	-4.4%	-47.8%	-28.3%	-4.5%	7.6	5.4%
CCOC(=O)c1ccccc1NC(=O)CSc1nc2ncccc2o1	.	2.5%[59 µM]	-2.3%	-17.4%	.	-8.5%
CCOC(=O)N1CCN(c2c(NCCN(C)Cc3ccccc3)c(=O)c2=O)CC1	-1.5%	56.2µM*	-6.9%	-3.1%	-0.6	37.1%
COc1ccc(N2CCN(C(=O)c3cc(S(=O)(=O)N4CCCCCC4)cn3C)CC2)cc1	.	?	-31.3%	-34.7%	.	7.0%[57 µM]
C/C(=N\NC(=O)CNc1cccc(Cl)c1C)c1cccs1	16.5%	.	-7.7%	3.0%	2.0	7.5%
CC(=O)NN1C(=O)/C(=C/c2ccc(Br)o2)SC1=S	.	50.1µM*	13.0%[11.4 µM]	-37.5%	?	50.1µM*
COc1cc2ccc(=O)oc2c(OC)c1OC	.	-24.7%[2.33 µM]	.	.	.	.
Cc1ccc2c(=O)cc(C(=O)Nc3ccc(S(=O)(=O)Nc4onc(C)c4C)cc3)oc2c1C	.	-37.4%[59 µM]	56.2µM*	-33.5%	.	9.9%
C=CCn1c(CNC(=O)c2cccs2)nnc1SCC(=O)Nc1ccc(C(=O)O)cc1	.	?	-25.2%	-7.9%	-62.9*	11.9%
O=C(NCCCN1CCOCC1)c1ccccc1NS(=O)(=O)c1cc([N+](=O)[O-])ccc1Cl	9.3%	?	-7.4%	3.3%	3.5	32.2%
Cn1c(-n2cccc2)c(-c2c(-c3ccc(F)cc3)[nH]c3c2c(=O)n(C)c(=O)n3C)c(=O)n(C)c1=O	.	7.2%[59 µM]	-13.6%	-27.6%	.	?
Cc1cc2c(cc3c(SCC(=O)Nc4cccc(Cl)c4C)nnc(C)n32)o1	.	?	-18.7%	-17.2%	.	25.9%
Cc1ccc(N(C)S(=O)(=O)c2cccc(C(=O)NC3=NCCS3)c2)cc1	.	-31.8%[59 µM]	-20.7%	-21.3%	0.2	31.8%
COc1ccc(CCN2C(=O)C3C4CC(C5C(C(=O)N/N=C\c6ccc(Cl)cc6)=NOC45)C3C2=O)cc1OC (stereo not given)	.	-14.3%	-10.6%	3.5%	-5.1	30.1%
COc1cccc(CNC(=O)c2ccc3nc(-c4ccccc4)c(-c4ccccc4)nc3c2)c1OC	.	3.2%[59 µM]	-22.0%	-11.9%	.	22.4%
C[C@@]12CCC[C@H]1C1CC[C@H]3C[C@H](O)CC[C@]3(C)C1CC2 (stereo not given in full)	.	34.4%[59 µM]	.	.	.	.
CC1CCCN(C(=O)C(C)Nc2cc(Cl)ccc2N2CCOCC2)C1 (stereo not given)	.	39.8µM*	?	?	-0.4	2.0%
Cc1cc(=O)[nH]c(N2CCCC2)n1	.	17.0%[59 µM]	-7.2%	-33.4%	2.4	25.3%
Cc1cccc(NC(=O)CSc2nc(=O)n(Cc3ccncc3)c3c2CCC3)c1C	.	15.3%[59 µM]	1.9%	-0.2%	.	10.1%
Oc1cccc(C=Nc2cccc3ccccc23)c1O	?	.	14.1µM*	44.7µM*	-90.3*	?
Cc1ccc(NC(=O)c2cccnc2)cc1S(=O)(=O)N1CCOCC1	-4.1%	50.1µM*	-15.9%	-5.7%	0.5	33.2%
C=CCNCC#CCOc1ccc(OC)cc1	.	10µM*	6.31µM*	?	6.5	?
CN1C(=O)/C(=C/c2cn(CC(=O)N3CCCCC3)c3ccccc23)NC1=S	.	39.8µM*	-29.1%	-27.1%	5.6	41.3%
CCOc1ccc2oc(=O)cc(CN3CCN(Cc4ccc(F)cc4)CC3)c2c1	.	-0.9%[59 µM]	-23.9%	7.5%	.	19.0%
O=C(COc1ccccc1F)Nc1ccc(S(=O)(=O)NCc2ccco2)cc1	-14.8%	-11.9%	?	-30.6%	0.8	0.7%
SMILES	L3MBTL1 block	G9a inh	JMJD2A Tudor inh	BAZ2B block	PI5P4Ka inh	HP1b chromo inh
COc1ccc(C(=O)n2nnc3ccccc32)cc1Br	.	?	-6.0%	?	.	39.5%
C/C=C\C=C\C(=O)Nc1cccc(C2=NOC3(C2)C[C@@H](C(N)=O)N(C(=O)C(c2ccccc2)c2ccccc2)C3)c1 (stereo not given in full)	.	?	-35.9%	?	-65.4*	14.7%
O=C1OC(Nc2nccs2)c2ccccc21 (stereo not given)	0.6%	-3.7%	?	-9.2%	-5.5	11.2%
COc1cc(/C=C(\C#N)c2nc3ccccc3[nH]2)ccc1OCc1cccc(C(F)(F)F)c1	.	8.4%[59 µM]	-25.7%	-29.7%	.	34.7%
Cc1onc(-c2ccccc2)c1-c1csc(COc2ccccc2)n1	67.3%	428.8%	152.5%	87.2%	-4.8	197.9%
COc1ccc(-c2sc3ccc(OC)cc3c2C#CCCO)cc1	2.0%	35.5µM*	-7.0%	0.4%	33.2	45.8%
O=C(Cc1ccc2c(c1)OCCO2)N1CCN(c2ccccc2)CC1	-3.2%	50.1µM*	-27.4%	-14.9%	1.3	-8.3%
Cc1c(N=Nc2c(-c3ccc([N+](=O)[O-])cc3)[nH]n(C(N)=S)c2=O)cccc1[N+](=O)[O-]	-5.9%	50.1µM*	?	?	-62.5*	?
CC1=CC(c2ccccc2)n2nc(N3C(=O)CCC3=O)nc2N1 (stereo not given)	-4.8%	20µM*	79.4µM*	?	7.9	35.3%
COc1ccccc1/C=C/C=N/N1CCN(Cc2cccc3ccccc23)CC1	-27.4%	?	11.2µM*	31.6µM*	-3.3	?
COc1ccc(-c2cc3ccc(O)c(CN4CCOCC4)c3oc2=O)cc1OC	.	14.8%[59 µM]	2.6%	68.8%	.	70.3%[57 µM]
COc1cccc(Cn2c(=O)c(-c3cccc(Cl)c3)nc3cncnc32)c1	.	0.3%[12.7 µM]	.	.	.	.
CN(/N=C/c1ccc([N+](=O)[O-])o1)c1ccccc1	-10.9%	22.4µM*	31.6µM*	14.1µM*	5.1	35.5µM*
COc1ccc(Cn2c(SCc3ccc(C)cc3)nc3cc(OC)c(OC)cc3c2=N)cc1Cl	-5.3%	39.8µM*	?	?	?	-21.4%
COc1ccc(-c2csc(N(CCCN3CCOCC3)C(=O)c3ccco3)n2)cc1	-11.5%	2.0%[59 µM]	100µM*	?	3.7	?
O=c1nc2n(c3sc4c(c13)CCCC4)C(CBr)CS2 (stereo not given)	-3.2%	50.1µM*	-14.4%	-2.2%	-21.6	22.5%
O=c1[nH]c(=O)n(C2CC(O)C(CO)O2)cc1Br (stereo not given)	.	.	79.4µM*	.	-2.1	-11.7%

Assay outcomes: PubChem, National Center for Advancing Translational Sciences (NCATS)
